# Screens from PubChem BioAssay.
# Sampled rows, rich in hits. Any-hit rate of the full collection: about 0.36%.
# SNCA expr inh – Primary qHTS assay for inhibitors of alpha-synuclein gene (SNCA) expression | Potency, µM (series often up to 57.2 µM), hits mostly inhibitors | actives 0.17% (n = 140,000) | HEK-293 SNCA-luciferase knock-in, luminescence, 24 h; note: nearly all actives have a fitted effect of over 45% in size
# GPT2 inhibitor – Primary qHTS assay for inhibitors of Glutamate pyruvate transaminase 2 (GPT2). Alanine aminotransferase 2 (Homo sapiens), Q8TD30. Recombinant GPT2, coupled pyruvate oxidase/HRP Amplex Red fluorescence. Potency, µM (highest dose often 57.7 µM), usual class: inhibitors. actives 0.25% (n = 100,000); note: nearly all actives have a fitted effect of over 60% in size
# Target sequence (Q8TD30 whole entry, looked up): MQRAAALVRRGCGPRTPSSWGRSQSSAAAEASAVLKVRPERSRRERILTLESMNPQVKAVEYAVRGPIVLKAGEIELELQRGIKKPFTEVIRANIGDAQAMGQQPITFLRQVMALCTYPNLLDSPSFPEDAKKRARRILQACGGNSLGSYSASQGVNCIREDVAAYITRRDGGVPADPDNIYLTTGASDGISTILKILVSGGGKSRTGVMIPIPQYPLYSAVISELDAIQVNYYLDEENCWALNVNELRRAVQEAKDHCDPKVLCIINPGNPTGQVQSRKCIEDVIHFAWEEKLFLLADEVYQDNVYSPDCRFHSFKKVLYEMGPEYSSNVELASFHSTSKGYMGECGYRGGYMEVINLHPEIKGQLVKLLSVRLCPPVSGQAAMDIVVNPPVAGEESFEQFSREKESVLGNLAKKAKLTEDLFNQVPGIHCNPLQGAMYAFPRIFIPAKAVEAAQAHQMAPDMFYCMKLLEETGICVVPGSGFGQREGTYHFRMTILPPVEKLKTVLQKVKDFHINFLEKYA
#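 Fluorescence read-out: pyruvate from GPT2 turnover coupled to pyruvate oxidase, HRP and Amplex Red (0.2mM ThPP, 0.2U/mL PO and HRP, 50uM Amplex final). Substrates 250uM a-KG, 2mM L-alanine; enzyme 10ng/uL; 30 min RT.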
# HEK293 viab – GF-AFC viability counterscreen for inhibitors of alpha-synuclein gene (SNCA) expression; HEK-293-SNCA-luc viability, GF-AFC fluorescence, 24 h; Potency, µM (titrated, usually from 57.1 µM), hits mostly cytotoxic; actives 0.12% (n = 150,000); AID 1671193, 2021; note: nearly all actives have a fitted effect of over 30% in size
#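 Cytotoxicity counterscreen: after 24 h compound treatment of genome-edited SNCA-luciferase HEK-293 cells, live-cell protease substrate GF-AFC read by fluorescence after 30 min; activity scaled between DMSO (0%) and medium-only (-100%), curves Hill-fitted.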
# GPT2 conf – Confirmatory qHTS assay for inhibitors of Glutamate pyruvate transaminase 2 (GPT2). shares compounds with GPT2 inhibitor. Potency, µM, usual class: inhibitors. actives 90% (n = 95). GPT2 enzyme, coupled Amplex Red pyruvate fluorescence
# A number is an active result; – = inactive; ? = inconclusive; · = no result shown; ! = repeats disagree; [ ] = remark or other dose. Calls come from the whole dose curve; as a rule, active = well fitted curve in the direction sought with a large enough effect; inconclusive = small, poorly fitted or top-dose-only effect, or another doubt; inactive = no such curve, though single readings can be large; an effect the other way counts as inactive or inconclusive.
SMILES,SNCA expr inh,GPT2 inhibitor,HEK293 viab,others
CC(N)(Cc1ccc(O)c(O)c1)C(=O)O (stereo not given),–,8.9µM,–,
O=c1c(-c2cccs2)nc2cnc(N3CCNCC3)nc2n1Cc1cccs1,18µM,·,?,
COc1ccccc1CN1CCCn2nc(C)c(-c3ccccc3[S+](C)(=O)[O-])c21,?,?,–,
Cc1ccc(Nc2ccnc(N3CCCN(C(=O)Cc4cccc(Cl)c4)C3)n2)cc1,–,–,–[12.5 µM],
COc1ccc(CNC(=O)C2CCCN(c3nccc(Nc4ccc(C)cc4)n3)C2)cc1 (stereo not given),?,–,–[12.5 µM],
Cc1ccc(Nc2ccnc(N3CCC(C(=O)NCc4cccs4)CC3)n2)cc1,–,–,–[12.5 µM],
O=C(NCc1ccc(F)cc1)c1cn2cc(-c3ccccc3)sc2n1,–,–,–,
CN[C@@H]1C[C@H]2O[C@@](C)([C@H]1OC)n1c3ccccc3c3c4c(c5c6ccccc6n2c5c31)C(=O)N[C@H]4O,4.3µM,–,?,
C[C@](Cc1ccc(O)c(O)c1)(NN)C(=O)O,–,–,–,
OCCN(CCO)c1nc(N2CCCCC2)c2nc(N(CCO)CCO)nc(N3CCCCC3)c2n1,–,6.3µM!,?,GPT2 conf=1.7
O=Cc1ccc(-c2cc(C(F)(F)F)ccc2Cl)cc1,–,–,–,
Cn1ncc2c(C(=O)NCc3cccc(Cl)c3)cc(-c3ccc(F)cc3)nc21,–,–,?,
O=C(C1CCC1)N1CCC2(CC1)CC(Cc1nc(-c3cnccn3)no1)CCO2 (stereo not given),–,–,–,
CCCNc1cc(N2CCC(CCC(=O)NCCN3CCCCCC3)CC2)ncn1,?,–,–,
Cc1cccc(-c2cccc(CN3CCC(NC(=O)Nc4ccc(Cl)cc4)CC3)c2)c1,20µM,–,?,
Cc1ccc(C(=O)N(CCCN)C(c2oc3cc(Cl)ccc3c(=O)c2Cc2ccccc2)C(C)C)cc1 (stereo not given),·,–,30µM,
CO[C@H]1CN(C2CCN(C(=O)CC3CCCCC3)CC2)[C@H]1c1cccnc1,–,?,–,
COc1ccc(-c2nnc(C[C@@H]3C[C@@H](C(C)C)[C@H](CO)C=C3C)o2)cc1,–,–,?,
COc1ccc(NC2CCCN(C(=O)c3cc(C(C)=O)n[nH]3)C2)cc1OC (stereo not given),–,?,–,
COc1ccc(-c2nc(C3CC3)nc3c2CN(C(=O)c2ccc(C(F)(F)F)cc2)CC3)cc1,?,–,10µM,
Cn1ncc2c(C(=O)NCC(F)F)cc(-c3ccc(Cl)cc3)nc21,–,–,–,
CC1(COc2cccnc2)COc2ccc(C(=O)N3CCN(c4ccccn4)CC3)cc2N1 (stereo not given),?,–,–,
C[C@H](NCc1ccc2c(c1)nc(NC(=O)c1ccc(-c3cn[nH]c3)s1)n2CCc1ccccc1)C(C)(C)C,6.8µM,–,?,
O=C(C1CCCN(Cc2cccc(-c3ccsc3)c2)C1)N1CCC(Cc2ccccc2)CC1 (stereo not given),?,–,–,
CCOC(=O)C1CCCN(C(=O)c2nc3sccn3c2-c2ccc(C(F)(F)F)cc2)C1 (stereo not given),–,–,–,
SMILES,SNCA expr inh,GPT2 inhibitor,HEK293 viab,others
CCCCn1c(=O)c(C(=O)NC2CCCc3ccccc32)nc2cccnc21 (stereo not given),–,–,–,
O=C(NCCc1ccccc1)c1ccc2nnc(-c3cc[nH]c3)n2c1,–,–,–,
CC(C)(C)C(=O)Nc1cc(-c2cccnc2)nn1-c1ccccc1,–,–,–,
CN(C)Cc1c(C(=O)NCCOc2ccc(C(=O)NO)cc2)oc2ccccc12,–,30.6µM!,?,
c1ccc(CCN2CCNc3cc(Nc4ccc(N5CCOCC5)cc4)ncc3C2)cc1,–,14µM,?,GPT2 conf=6.3
Oc1ccccc1CN1CCNc2cnc(Nc3ccccc3)cc2C1,?,6.3µM,–,GPT2 conf=6.3
CC(C)NCC(O)c1cc(O)cc(O)c1 (stereo not given),–,?,–,
C[C@@]1(C(=O)Nc2ccc(F)nc2)CCCN1c1nc(Nc2cc(C3CC3)[nH]n2)c2cccn2n1,–,–,1.89µM!,
CC(C)(O)Cn1c(NC(=O)c2ccc(-c3cn[nH]c3)s2)nc2cc(CN3CCOCC3)ccc21,3.4µM,–,?,
COc1ccc(-c2cc(-c3cccc(OC)c3OC)cn3cncc23)cc1,–,–,–,
COc1ccc(CN2CCNc3cnc(Nc4ccccc4)cc3C2)cc1O,–,?,–,GPT2 conf=5
Cc1ccc(-c2noc(CCCC(=O)N3CCC(c4nc(C(=O)N5CCCC5)c(C)o4)CC3)n2)cc1,?,–,–,
CC1=C[C@@H](CN(C)C)[C@H](C(C)C)C[C@H]1Cc1nc2c(C)cccc2[nH]1,–,–,–,
CCC(C)CC(=O)OC1C(=O)C(CO)=CC(O)C1C(C)C (stereo not given),·,–,19µM,
Cc1cc(O)c2c(c1)C(=O)c1cc(O)cc(O)c1C2=O,–,–,–,
CSCCNC(=O)C1CCCN(c2nccc(Nc3ccccc3F)n2)C1 (stereo not given),–,–,–[12.5 µM],
C=CCNC1=C2C[C@@H](C)C[C@H](OC)[C@@H](O)[C@@H](C)C=C(C)[C@H](OC(N)=O)[C@@H](OC)C=CC=C(C)C(=O)NC(=CC1=O)C2=O,?,–,–,
c1ccc(Nc2cc3c(cn2)NCCN(Cc2ccccn2)C3)cc1,–,–,–,GPT2 conf=3.5
O=C(Cc1ccc(F)cc1)NC1CCN(C(=O)c2ccc(-c3cccs3)cc2)CC1,–,–,–[12.5 µM],
COc1ccccc1Nc1ccnc(N2CCC[C@H]2C(=O)N2CCC(Cc3ccccc3)CC2)n1,?,–,?,
COc1ccccc1Nc1ccnc(N2CCCC(C(=O)N3CCCCC3)C2)n1 (stereo not given),–,–,?,
CN1CCN(C)c2cc(Nc3ccc(N4CCOCC4)cc3)ncc2C1,·,·,·,GPT2 conf=7
O=S(=O)(c1ccccc1F)N1CC(c2nc(-c3ccncc3)no2)C1,–,–,–,
CC(C)CS(=O)(=O)c1oc(-c2ccc(F)cc2)nc1S(=O)(=O)c1ccccc1,?,·,4.5µM,
COc1ccccc1-c1cccc(CN2CCC(N[S+](=O)([O-])c3ccccc3)CC2)c1,–,–,–,
SMILES,SNCA expr inh,GPT2 inhibitor,HEK293 viab,others
COc1cccc(-c2cccc(C(=O)N3CCN([S+](=O)([O-])c4ccccc4)CC3)c2)c1,–,–,–[12.5 µM],
COc1cccc(C(=O)N2CCc3nc(C4CC4)nc(-c4ccc(O)cc4)c3CC2)c1,–,?,?,
Cc1nn2c(c1-c1ccccc1Oc1ccccc1)N(CC1CC1)CCC2,?,–,?,
CN1CC2(CCCN(CC3CC3)C2)c2cc(C(=O)NCCOc3ccccc3)ccc21 (stereo not given),–,–,–,
Cc1nn2c(c1-c1ccccc1OCc1ccccc1)N(CC1CC1)CCC2,?,–,10µM,
NC(=O)c1ccc(I)c([N+](=O)[O-])c1,–,–,–,
CN(Cc1ccccc1)Cc1cn([C@H]2CO[C@H]3[C@@H]2OC[C@@H]3NS(=O)(=O)c2cccc3cccnc23)nn1,–,4.5µM,–,
COc1ccc(CN2CCNc3cc(Nc4cccnc4)ncc3C2)cc1O,–,–,–,
COc1ccc(NC2CCCN(C(=O)c3ccccc3C(F)(F)F)C2)cc1OC (stereo not given),–,?,–,GPT2 conf=3.9
